Experimental data as given in ChEMBL document CHEMBL1961873, “Compounds: GSK PKIS; Assays: Nanosyn kinase panel” (2012).

Key:
[1] = biological target: Fibroblast growth factor receptor 4 (Homo sapiens) (UniProt P22455); settings: at 1 µM;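 note: reported figure is the averaged percent inhibition of FGFR4, from the GSK PKIS kinase screening panel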
[2] = biological target: Tyrosine-protein kinase Fgr (Homo sapiens) (UniProt P09769); settings: at 0.1 µM
[3] = biological target: Tyrosine-protein kinase Fgr (Homo sapiens) (UniProt P09769); settings: at 1 µM
[4] = biological target: Vascular endothelial growth factor receptor 1 (Homo sapiens) (UniProt P17948); settings: at 0.1 µM
[5] = biological target: Vascular endothelial growth factor receptor 1 (Homo sapiens) (UniProt P17948); settings: at 1 µM
[6] = biological target: Receptor-type tyrosine-protein kinase FLT3 (Homo sapiens) (UniProt P36888); settings: at 0.1 µM
[7] = biological target: Receptor-type tyrosine-protein kinase FLT3 (Homo sapiens) (UniProt P36888); settings: at 1 µM
[8] = system: T1, Receptor-type tyrosine-protein kinase FLT3 (Homo sapiens), P36888 [D835Y]; settings: at 0.1 µM
T1 sequence (whole entry): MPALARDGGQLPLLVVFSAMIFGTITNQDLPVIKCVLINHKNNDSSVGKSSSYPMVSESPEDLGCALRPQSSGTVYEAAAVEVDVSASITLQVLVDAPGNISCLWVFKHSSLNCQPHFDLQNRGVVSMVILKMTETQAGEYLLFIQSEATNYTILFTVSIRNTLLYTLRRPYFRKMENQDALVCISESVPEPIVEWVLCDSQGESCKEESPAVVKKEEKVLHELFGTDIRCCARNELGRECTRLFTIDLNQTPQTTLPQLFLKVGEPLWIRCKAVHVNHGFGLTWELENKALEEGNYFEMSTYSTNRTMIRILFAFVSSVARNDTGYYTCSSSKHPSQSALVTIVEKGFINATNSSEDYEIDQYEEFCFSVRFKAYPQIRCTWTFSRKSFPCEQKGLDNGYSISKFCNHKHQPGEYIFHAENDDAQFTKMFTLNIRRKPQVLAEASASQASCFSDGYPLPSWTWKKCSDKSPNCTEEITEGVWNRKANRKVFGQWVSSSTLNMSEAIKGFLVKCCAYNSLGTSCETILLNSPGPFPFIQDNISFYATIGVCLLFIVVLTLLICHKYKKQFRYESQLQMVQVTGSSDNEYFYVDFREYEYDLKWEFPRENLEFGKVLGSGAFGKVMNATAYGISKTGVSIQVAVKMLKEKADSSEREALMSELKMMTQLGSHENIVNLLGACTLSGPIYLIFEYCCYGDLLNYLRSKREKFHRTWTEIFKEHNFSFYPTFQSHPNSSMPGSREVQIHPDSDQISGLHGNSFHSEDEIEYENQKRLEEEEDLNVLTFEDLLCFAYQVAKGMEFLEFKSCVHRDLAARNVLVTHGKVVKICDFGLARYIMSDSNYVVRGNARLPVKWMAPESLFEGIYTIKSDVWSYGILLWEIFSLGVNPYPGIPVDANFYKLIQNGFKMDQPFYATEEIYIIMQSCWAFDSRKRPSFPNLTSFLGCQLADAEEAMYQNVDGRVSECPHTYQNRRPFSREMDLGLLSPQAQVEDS

[9] = biological target: Non-receptor tyrosine-protein kinase TYK2 (Homo sapiens) (UniProt P29597); settings: at 1 µM;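 note: values are mean percent inhibition of TYK2 kinase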
[10] = biological target: T2, Tyrosine-protein kinase receptor TYRO3 (Homo sapiens) (UniProt Q06418); settings: at 0.1 µM
T2 sequence (whole entry): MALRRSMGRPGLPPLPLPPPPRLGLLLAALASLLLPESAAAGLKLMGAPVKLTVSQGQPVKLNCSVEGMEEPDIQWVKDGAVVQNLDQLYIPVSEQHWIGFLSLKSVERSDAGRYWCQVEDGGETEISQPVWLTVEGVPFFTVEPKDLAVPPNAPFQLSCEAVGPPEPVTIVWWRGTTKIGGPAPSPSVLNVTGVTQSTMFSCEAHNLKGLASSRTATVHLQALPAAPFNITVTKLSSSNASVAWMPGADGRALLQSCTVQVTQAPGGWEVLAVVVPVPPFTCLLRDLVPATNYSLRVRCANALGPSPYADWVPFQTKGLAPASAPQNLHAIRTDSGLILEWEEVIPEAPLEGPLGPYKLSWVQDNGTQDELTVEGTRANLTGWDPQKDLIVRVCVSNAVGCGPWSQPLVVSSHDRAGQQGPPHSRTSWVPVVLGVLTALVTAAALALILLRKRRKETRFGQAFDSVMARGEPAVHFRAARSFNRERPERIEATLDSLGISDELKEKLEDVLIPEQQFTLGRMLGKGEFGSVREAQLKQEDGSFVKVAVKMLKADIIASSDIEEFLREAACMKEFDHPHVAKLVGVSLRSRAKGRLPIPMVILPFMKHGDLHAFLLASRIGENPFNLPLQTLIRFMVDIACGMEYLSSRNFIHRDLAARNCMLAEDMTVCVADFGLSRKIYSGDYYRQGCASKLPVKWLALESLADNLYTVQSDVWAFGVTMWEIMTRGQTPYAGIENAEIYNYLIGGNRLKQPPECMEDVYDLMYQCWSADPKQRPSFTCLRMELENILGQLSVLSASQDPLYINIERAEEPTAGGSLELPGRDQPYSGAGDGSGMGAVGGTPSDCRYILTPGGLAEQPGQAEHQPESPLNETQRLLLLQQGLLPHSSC

[11] = biological target: T2, Tyrosine-protein kinase receptor TYRO3 (Homo sapiens); settings: at 1 µM
[12] = biological target: Tyrosine-protein kinase Yes (Homo sapiens) (UniProt P07947); settings: at 0.1 µM
[13] = biological target: Tyrosine-protein kinase Yes (Homo sapiens) (UniProt P07947); settings: at 1 µM
[14] = biological target: T3, Tyrosine-protein kinase ZAP-70 (Homo sapiens) (UniProt P43403); settings: at 0.1 µM
T3 sequence (whole entry): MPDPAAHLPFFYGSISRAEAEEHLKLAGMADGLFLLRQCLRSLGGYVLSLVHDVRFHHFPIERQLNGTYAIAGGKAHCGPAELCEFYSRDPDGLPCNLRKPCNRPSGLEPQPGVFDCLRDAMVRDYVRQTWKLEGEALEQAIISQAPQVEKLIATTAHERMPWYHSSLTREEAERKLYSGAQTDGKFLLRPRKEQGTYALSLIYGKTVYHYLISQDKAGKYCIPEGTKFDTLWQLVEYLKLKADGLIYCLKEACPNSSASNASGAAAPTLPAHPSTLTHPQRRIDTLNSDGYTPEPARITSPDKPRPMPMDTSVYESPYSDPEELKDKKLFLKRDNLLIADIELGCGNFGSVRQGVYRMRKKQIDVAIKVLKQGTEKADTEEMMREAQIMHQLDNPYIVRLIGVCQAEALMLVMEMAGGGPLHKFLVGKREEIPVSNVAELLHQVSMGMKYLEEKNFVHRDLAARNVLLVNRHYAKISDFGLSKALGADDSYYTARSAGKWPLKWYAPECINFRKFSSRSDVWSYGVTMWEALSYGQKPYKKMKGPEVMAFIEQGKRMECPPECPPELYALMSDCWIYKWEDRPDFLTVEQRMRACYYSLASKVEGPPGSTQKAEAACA

[15] = biological target: T3, Tyrosine-protein kinase ZAP-70 (Homo sapiens); settings: at 1 µM
[16] = biological target: Serine/threonine-protein kinase B-raf (Homo sapiens) (UniProt P15056); settings: at 0.1 µM
[17] = biological target: Serine/threonine-protein kinase B-raf (Homo sapiens) (UniProt P15056); settings: at 1 µM
[18] = system: Serine/threonine-protein kinase B-raf (Homo sapiens), P15056 [V600E]; settings: at 0.1 µM
[19] = system: Serine/threonine-protein kinase B-raf (Homo sapiens), P15056 [V600E]; settings: at 1 µM
[20] = biological target: RAF proto-oncogene serine/threonine-protein kinase (Homo sapiens) (UniProt P04049); settings: at 0.1 µM;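 note: values are mean CRAF kinase inhibition from profiling of the GSK Published Kinase Inhibitor Set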
Chain of RAF proto-oncogene serine/threonine-protein kinase (Homo sapiens) (P04049 whole entry): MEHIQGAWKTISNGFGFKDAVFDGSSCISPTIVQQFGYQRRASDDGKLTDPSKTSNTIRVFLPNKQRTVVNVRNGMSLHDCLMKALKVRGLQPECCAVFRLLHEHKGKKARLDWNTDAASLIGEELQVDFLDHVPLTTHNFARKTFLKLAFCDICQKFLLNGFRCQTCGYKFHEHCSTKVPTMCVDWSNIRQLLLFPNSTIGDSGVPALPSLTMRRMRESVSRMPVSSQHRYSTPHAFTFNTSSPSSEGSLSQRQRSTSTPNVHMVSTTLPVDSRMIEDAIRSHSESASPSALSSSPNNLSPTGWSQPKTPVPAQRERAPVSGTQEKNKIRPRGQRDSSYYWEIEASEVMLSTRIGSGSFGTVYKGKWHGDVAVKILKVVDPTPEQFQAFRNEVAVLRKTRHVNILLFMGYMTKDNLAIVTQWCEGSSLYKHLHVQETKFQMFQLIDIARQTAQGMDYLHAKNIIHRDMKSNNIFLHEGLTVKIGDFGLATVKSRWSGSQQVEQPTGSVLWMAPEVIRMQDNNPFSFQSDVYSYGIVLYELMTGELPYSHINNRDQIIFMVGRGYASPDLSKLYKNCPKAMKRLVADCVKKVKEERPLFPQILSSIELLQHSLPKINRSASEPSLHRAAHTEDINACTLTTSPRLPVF

Chain of Tyrosine-protein kinase Fgr (Homo sapiens) (P09769 2-529 limits assumed): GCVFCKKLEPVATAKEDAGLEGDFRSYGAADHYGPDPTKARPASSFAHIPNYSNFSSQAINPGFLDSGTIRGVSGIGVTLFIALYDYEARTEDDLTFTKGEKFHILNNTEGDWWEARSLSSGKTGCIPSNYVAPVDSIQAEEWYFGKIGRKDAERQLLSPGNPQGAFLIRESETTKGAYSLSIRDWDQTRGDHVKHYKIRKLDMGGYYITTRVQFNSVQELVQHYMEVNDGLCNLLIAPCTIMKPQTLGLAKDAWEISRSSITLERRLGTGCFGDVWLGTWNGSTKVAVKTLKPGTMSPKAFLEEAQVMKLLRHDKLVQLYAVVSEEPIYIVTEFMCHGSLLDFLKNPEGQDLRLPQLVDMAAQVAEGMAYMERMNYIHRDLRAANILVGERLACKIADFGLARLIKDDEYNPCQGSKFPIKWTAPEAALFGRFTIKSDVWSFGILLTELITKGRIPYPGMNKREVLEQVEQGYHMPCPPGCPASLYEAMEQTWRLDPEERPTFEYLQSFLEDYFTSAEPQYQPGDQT
Chain of Vascular endothelial growth factor receptor 1 (Homo sapiens) (P17948 whole entry): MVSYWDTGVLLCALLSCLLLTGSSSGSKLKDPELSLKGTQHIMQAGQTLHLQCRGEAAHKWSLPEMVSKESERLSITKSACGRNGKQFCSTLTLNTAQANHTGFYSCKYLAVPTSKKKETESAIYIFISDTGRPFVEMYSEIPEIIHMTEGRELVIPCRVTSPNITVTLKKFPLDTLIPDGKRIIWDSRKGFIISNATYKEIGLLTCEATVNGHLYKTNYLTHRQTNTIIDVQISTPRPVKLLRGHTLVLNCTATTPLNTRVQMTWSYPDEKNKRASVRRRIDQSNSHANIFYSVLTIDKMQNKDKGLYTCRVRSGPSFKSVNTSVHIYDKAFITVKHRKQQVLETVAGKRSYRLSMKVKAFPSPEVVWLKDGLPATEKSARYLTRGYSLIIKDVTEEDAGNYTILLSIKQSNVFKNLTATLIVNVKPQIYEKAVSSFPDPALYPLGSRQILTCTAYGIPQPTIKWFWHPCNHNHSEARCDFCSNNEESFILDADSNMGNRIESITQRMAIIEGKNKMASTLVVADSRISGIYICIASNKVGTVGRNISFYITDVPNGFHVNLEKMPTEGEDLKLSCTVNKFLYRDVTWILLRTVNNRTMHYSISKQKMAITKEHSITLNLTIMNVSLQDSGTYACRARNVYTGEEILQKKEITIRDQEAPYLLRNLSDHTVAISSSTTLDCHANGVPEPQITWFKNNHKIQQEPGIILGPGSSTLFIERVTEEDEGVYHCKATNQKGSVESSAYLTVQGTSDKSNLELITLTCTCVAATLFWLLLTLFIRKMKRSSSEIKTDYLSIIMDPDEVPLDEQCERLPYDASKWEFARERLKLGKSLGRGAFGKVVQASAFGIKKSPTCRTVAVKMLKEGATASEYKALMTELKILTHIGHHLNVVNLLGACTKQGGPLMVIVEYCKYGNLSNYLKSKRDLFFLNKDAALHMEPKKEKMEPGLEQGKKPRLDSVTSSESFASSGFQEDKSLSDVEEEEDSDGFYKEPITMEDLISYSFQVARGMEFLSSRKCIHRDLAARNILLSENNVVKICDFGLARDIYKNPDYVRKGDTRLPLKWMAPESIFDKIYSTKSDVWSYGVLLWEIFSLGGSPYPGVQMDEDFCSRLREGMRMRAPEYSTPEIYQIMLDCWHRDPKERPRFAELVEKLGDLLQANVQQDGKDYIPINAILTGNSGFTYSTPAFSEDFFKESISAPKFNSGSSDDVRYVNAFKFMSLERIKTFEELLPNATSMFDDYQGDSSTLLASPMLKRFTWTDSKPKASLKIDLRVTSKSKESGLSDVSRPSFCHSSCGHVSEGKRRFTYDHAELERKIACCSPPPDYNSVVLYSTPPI
Chain of Serine/threonine-protein kinase B-raf (Homo sapiens) (P15056 whole entry): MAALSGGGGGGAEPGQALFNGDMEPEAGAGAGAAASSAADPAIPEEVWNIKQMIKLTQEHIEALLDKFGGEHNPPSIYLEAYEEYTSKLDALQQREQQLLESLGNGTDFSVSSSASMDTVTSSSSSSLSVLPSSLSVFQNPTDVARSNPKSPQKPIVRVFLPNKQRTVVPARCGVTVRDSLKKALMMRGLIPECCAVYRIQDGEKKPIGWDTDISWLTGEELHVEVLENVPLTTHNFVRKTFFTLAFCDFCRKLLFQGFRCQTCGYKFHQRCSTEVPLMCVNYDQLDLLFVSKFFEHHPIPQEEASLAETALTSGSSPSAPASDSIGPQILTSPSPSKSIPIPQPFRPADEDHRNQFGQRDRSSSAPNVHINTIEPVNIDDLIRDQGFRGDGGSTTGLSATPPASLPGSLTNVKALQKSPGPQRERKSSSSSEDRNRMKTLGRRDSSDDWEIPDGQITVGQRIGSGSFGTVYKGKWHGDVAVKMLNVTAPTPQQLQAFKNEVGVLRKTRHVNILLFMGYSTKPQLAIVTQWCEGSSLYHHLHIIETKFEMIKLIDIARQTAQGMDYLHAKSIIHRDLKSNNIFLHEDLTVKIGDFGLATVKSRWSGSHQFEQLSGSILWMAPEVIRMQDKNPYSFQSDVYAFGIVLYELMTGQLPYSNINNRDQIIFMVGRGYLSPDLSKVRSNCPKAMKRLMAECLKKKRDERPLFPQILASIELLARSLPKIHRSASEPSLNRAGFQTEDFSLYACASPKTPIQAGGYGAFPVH
Chain of Tyrosine-protein kinase Yes (Homo sapiens) (P07947 2-543 limits assumed): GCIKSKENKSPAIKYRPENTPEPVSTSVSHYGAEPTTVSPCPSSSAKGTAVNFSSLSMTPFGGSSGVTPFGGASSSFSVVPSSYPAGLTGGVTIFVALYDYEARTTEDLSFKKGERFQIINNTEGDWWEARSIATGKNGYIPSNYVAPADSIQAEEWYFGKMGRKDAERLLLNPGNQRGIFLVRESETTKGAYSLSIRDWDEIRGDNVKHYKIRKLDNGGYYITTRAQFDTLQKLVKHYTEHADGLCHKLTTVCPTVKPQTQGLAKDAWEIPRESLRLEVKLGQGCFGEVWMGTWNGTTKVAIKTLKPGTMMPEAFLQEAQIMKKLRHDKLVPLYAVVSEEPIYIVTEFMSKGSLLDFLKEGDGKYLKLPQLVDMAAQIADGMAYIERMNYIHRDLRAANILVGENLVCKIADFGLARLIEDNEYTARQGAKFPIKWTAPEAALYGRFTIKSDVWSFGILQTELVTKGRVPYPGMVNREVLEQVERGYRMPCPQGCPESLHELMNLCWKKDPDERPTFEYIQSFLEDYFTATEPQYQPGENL
Chain of Non-receptor tyrosine-protein kinase TYK2 (Homo sapiens) (P29597 whole entry): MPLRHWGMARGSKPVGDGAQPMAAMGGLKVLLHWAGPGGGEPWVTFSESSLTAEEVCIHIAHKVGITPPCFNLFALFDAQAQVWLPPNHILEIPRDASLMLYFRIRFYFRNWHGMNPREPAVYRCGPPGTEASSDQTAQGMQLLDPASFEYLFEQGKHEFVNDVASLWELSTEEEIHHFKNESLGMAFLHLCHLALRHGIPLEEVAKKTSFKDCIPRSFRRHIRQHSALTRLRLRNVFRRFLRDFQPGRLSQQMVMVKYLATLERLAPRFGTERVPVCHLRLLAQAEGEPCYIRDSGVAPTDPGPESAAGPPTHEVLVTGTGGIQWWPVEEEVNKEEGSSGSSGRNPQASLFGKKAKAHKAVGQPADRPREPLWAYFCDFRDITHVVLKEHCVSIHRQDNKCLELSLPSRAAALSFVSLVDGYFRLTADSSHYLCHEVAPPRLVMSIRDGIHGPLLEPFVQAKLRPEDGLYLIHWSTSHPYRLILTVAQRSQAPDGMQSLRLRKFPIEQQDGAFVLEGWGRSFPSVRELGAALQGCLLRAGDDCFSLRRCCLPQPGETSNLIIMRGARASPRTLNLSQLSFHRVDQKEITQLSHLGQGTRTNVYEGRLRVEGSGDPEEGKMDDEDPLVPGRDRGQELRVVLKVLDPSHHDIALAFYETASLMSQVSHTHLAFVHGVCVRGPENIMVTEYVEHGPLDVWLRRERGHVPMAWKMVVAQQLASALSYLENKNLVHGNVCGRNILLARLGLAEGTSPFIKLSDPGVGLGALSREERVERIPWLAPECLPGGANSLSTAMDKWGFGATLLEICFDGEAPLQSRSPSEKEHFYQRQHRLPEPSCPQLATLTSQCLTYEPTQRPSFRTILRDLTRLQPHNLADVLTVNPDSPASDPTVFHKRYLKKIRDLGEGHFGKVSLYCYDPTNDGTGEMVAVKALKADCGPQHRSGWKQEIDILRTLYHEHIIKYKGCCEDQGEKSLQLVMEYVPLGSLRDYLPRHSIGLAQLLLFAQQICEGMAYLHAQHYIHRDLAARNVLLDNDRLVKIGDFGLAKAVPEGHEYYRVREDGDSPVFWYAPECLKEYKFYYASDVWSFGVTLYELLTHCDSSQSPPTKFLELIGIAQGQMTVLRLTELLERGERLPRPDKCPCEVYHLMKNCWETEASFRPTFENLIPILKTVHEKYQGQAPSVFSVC
Chain of Serine/threonine-protein kinase B-raf (Homo sapiens), P15056 [V600E] (P15056 whole entry V600E): as the sequence (P15056 whole entry) above, with V600E counted along it

Structure (SMILES) | inhibition [1] [%] | inhibition [2] [%] | inhibition [3] [%] | inhibition [4] [%] | inhibition [5] [%] | inhibition [6] [%] | inhibition [7] [%] | inhibition [8] [%] | inhibition [9] [%] | inhibition [10] [%] | inhibition [11] [%] | inhibition [12] [%] | inhibition [13] [%] | inhibition [14] [%] | inhibition [15] [%] | inhibition [16] [%] | inhibition [17] [%] | inhibition [18] [%] | inhibition [19] [%] | inhibition [20] [%]
Cc1cccc2c1NC(=O)/C2=N\Nc1ccc(S(N)(=O)=O)cc1 | 1.63 | 0.52 | 4.37 | -0.48 | -0.65 | 2.88 | 8.43 | 3.4 | -0.5 | 3.05 | 1.39 | 0.81 | -0.24 | 2.59 | 2.59 | 3.47 | 4.79 | 2.89 | 3.31 | -3.52
NS(=O)(=O)c1ccc(Nc2ncc(-c3ccccc3)o2)cc1 | 1.97 | 2.45 | 10.1 | 4.95 | 13.1 | 35.3 | 78.8 | 8.41 | 2.33 | 3.59 | 4.49 | 3.4 | 7.73 | 2.88 | 2.94 | 5.82 | 8.2 | 6.65 | 6.08 | -0.15
NS(=O)(=O)c1ccc(N/N=C2\C(=O)Nc3ccc4ncccc4c32)cc1 | 6.88 | 8.01 | 42.4 | 11 | 59.6 | 23.9 | 73.2 | 35.1 | 33.5 | 7.02 | 41.9 | 9.32 | 48.2 | 3.49 | 18.7 | 15 | 60.2 | 14.6 | 60.8 | -0.71
CC1=C(C(=O)Nc2cc(Cl)c3[nH]ncc3c2)C(c2ccc(C(F)(F)F)cc2)CC(=O)N1 (stereo not given) | 2.25 | 2.78 | 4.88 | -0.55 | -1.53 | 1.66 | 3.1 | -4.83 | -1.04 | 3.7 | 5.41 | 6.96 | 27.4 | 3.23 | 3.9 | 9.34 | 35.7 | 10.2 | 35.6 | 0.78
c1cc(-c2cnn3nc(N4CCOCC4)ccc23)nc(NC2CC2)n1 | 1.73 | 3.22 | 8.79 | 3.82 | 8.82 | 4.34 | 17.2 | 7.24 | -4.59 | -0.77 | 2.97 | 0.8 | 0.73 | -5.37 | -0.37 | 6.23 | 11.5 | 3.6 | 9.04 | 1.78
CC(C)(CO)CNC(=O)c1ccc2c(c1)/C(=N/Nc1ccc(S(N)(=O)=O)cc1)C(=O)N2 | -0.62 | 3.82 | 22.2 | -1.72 | 11.1 | 0.08 | 6.23 | 1.72 | 4.08 | -0.65 | 5.36 | 1.79 | 16.9 | -3.15 | 0.33 | 5.62 | 43.5 | 7.49 | 44.1 | -0.32
NC(=O)c1sc(-n2cnc3ccc(C(F)(F)F)cc32)cc1OCc1ccccc1Br | 2.14 | 3.5 | 1.54 | 1.4 | 4.1 | 1.91 | 1.02 | -2.48 | -3.62 | 3.13 | 2.95 | 2.93 | 6.95 | 2.64 | 2.31 | 6.14 | 7.4 | 5.99 | 6.42 | -1.07
CNC(=O)c1cncc(/C=C/c2ccccc2Cl)c1 | 1.93 | 5.13 | 9.91 | 0.53 | 2.73 | 1.25 | -0.38 | 3.03 | 2.16 | 0.43 | 2.53 | 3.64 | 7.95 | 1.79 | 1.12 | -0.63 | 0.08 | -0.33 | 0.71 | 0.74
COc1ccc2[nH]c3c4[nH]c5ccc(OC)cc5c4c4c(c3c2c1)C(=O)NC4=O | 3.95 | 10.8 | 28 | 2.46 | 19.2 | 28.6 | 79.1 | 65 | -0.6 | 17.1 | 63.7 | 6.75 | 33.5 | 2.68 | 8.6 | 5.05 | 7.83 | 5.01 | 6.69 | -1.72
[O-][S+]1CCN(Cc2ccc(-c3ccc4ncnc(Nc5ccc(OCc6cccc(F)c6)c(Cl)c5)c4c3)o2)CC1 | 0.31 | 3.65 | 6.21 | 0.35 | -0.47 | 4.64 | 5.03 | 1.35 | -4.3 | 3.67 | 18.8 | 6.03 | 21.1 | 0.38 | 3.57 | 6.54 | 8.02 | 5.36 | 5.17 | -0.6
CCN(CC)S(=O)(=O)c1ccc(OC)c(Nc2ncc(-c3ccccc3)o2)c1 | 3.57 | 10.4 | 38.8 | 7.45 | 30.6 | 10.2 | 53.4 | 17.9 | 0.12 | 8.1 | 45.8 | 24.2 | 58.6 | 2.08 | -0.02 | 0.42 | 0.29 | -0.35 | 0.01 | 0.35
O=C(Nc1n[nH]c2cc(-c3ccc(F)cc3)ccc12)C1CC1 | 1.06 | 1.35 | 9.07 | -0.63 | 0.79 | 1.99 | 3.69 | -0.06 | -3.58 | 4 | 13.5 | 1.98 | 6.64 | 1.71 | 3.64 | 4.3 | 5.73 | 4.48 | 5.12 | 1.6
O=S(=O)(CCNCc1ccc(-c2ccc3ncnc(Nc4ccc(OCc5cccc(F)c5)c(Cl)c4)c3c2)o1)c1ccccc1 | 1.88 | 2.78 | 5.07 | 2.06 | 4.7 | 5.79 | 4.97 | -2.76 | -2.79 | 1.84 | 3 | 3.79 | 7.66 | 2.6 | 1.7 | 8.76 | 8.78 | 6.36 | 6.18 | 1.16
